# Data from PMC7862700, “An all-to-all approach to the identification of sequence-specific readers for epigenetic DNA modifications on cytosine”.
# Key:
# Assay in all cases: DAPPL (digital affinity profiling via proximity ligation, sequencing); 10 mM Tris-HCl pH 7.5, 50 mM NaCl, 1 mM DTT, 4% glycerol, room temperature, 30 min; GST-TFs on glutathione beads, 16-mer random dsDNA library, 0.1% formaldehyde crosslink after washing; high values mean tight binding
# Conditions in all cases: protein: recombinant; tags: N-terminal GST; dsDNA, one strand shown
# FLI1 = target: T1, FLI1 (Homo sapiens, UniProt Q01543 1-452)
# T1 sequence: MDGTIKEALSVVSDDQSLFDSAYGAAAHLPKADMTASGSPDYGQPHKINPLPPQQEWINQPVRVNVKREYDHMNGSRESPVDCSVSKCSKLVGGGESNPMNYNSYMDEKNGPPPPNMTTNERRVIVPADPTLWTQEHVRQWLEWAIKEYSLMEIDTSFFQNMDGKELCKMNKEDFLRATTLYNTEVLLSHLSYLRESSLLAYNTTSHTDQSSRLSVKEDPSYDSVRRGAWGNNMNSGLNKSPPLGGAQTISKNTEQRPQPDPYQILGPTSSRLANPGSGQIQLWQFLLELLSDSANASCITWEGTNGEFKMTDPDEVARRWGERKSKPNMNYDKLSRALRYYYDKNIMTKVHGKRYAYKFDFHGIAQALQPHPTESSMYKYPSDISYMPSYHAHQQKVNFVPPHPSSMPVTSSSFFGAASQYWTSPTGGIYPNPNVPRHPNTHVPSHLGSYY
# Outline: (§1)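 GST fusions of human transcription factors were expressed in yeast and captured with glutathione beads. Once given DNA barcodes and pooled alongside a tag-only sample, they were incubated for 30 min at room temperature with 200 nmole of a random double-stranded 16-mer DNA library in Tris/NaCl/DTT/glycerol buffer, then washed, crosslinked (0.1% formaldehyde), proximity-ligated, PCR-amplified and sequenced on an Illumina NextSeq500. The binding signal of each hexamer is its read frequency for a factor divided by its frequency for the tag-only sample.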
# ELK1 = target: T2, ELK1 (Homo sapiens, UniProt P19419 1-428)
# T2 sequence: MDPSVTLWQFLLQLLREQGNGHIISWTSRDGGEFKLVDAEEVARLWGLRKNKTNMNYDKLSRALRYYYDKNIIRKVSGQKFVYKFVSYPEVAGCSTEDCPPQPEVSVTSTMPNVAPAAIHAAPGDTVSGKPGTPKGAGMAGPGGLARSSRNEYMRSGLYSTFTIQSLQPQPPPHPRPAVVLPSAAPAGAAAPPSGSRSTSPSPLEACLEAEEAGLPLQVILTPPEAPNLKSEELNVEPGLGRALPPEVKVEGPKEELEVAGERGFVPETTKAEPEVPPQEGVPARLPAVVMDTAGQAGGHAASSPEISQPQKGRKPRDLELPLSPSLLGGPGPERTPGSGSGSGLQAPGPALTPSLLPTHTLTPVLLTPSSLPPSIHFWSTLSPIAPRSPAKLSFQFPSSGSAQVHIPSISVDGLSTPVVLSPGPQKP
# Outline: as §1
# GABPA = target: T3, GABPA (Homo sapiens, UniProt Q06546 1-454)
# T3 sequence: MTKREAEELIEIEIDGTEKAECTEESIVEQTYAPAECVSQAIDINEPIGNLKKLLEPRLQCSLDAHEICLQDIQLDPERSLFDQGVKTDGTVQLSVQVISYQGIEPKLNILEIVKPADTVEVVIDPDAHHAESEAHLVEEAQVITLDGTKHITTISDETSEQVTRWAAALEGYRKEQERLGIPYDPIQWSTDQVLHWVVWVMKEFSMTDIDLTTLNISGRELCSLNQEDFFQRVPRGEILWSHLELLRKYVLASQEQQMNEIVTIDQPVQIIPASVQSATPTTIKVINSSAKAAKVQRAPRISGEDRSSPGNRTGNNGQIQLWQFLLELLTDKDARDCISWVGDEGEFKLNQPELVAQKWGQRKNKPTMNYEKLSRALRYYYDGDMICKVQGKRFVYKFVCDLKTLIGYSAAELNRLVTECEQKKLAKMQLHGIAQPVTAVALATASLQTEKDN
# Outline: as §1
# ERG = target: T4, ERG (Homo sapiens, UniProt P11308 1-479)
# T4 sequence: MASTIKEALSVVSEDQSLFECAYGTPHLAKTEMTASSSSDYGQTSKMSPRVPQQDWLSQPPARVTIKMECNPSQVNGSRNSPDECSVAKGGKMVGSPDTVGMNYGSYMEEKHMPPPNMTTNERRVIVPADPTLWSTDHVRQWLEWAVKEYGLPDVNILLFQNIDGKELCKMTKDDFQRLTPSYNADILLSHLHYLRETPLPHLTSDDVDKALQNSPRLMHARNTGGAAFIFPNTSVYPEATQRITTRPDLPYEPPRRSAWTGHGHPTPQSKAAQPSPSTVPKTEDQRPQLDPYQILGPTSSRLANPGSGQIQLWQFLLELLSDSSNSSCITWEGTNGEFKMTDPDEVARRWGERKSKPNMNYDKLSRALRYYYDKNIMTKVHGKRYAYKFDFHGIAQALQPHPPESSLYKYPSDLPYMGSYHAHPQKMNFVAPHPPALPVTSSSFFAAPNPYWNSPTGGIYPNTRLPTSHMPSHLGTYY
# Outline: as §1
# ELF1 = ELF1 (Homo sapiens, UniProt P32519 1-619)
# Outline: as §1
# EHF = target: T5, EHF (Homo sapiens, UniProt Q9NZC4 1-300)
# T5 sequence: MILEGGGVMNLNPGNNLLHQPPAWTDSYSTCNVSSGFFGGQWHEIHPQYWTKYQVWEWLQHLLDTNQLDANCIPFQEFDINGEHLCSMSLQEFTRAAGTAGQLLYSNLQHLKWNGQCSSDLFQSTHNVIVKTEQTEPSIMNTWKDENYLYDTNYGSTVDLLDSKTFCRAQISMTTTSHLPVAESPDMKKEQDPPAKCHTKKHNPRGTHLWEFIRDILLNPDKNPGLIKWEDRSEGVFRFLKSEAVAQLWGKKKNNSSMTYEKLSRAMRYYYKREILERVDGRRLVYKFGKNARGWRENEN
# Outline: as §1
# SPI1 = SPI1 (Homo sapiens, UniProt P17947 1-270)
# Outline: as §1
# SPIB = SPIB (Homo sapiens, UniProt Q01892 1-262)
# Outline: as §1
# ELK3 = target: T6, ELK3 (Homo sapiens, UniProt P41970 1-407)
# T6 sequence: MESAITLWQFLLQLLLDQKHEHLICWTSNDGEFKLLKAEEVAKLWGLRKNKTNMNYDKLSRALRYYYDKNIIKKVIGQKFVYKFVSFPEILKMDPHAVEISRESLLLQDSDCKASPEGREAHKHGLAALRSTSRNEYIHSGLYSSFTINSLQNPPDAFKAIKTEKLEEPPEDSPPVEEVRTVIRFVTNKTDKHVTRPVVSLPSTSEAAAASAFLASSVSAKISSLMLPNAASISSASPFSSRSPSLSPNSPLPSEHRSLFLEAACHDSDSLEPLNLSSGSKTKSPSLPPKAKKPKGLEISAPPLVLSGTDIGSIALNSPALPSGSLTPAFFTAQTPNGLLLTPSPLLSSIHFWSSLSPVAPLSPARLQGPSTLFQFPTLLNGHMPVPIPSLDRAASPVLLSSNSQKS
# Outline: as §1
# Chain of SPIB (Q01892 whole entry): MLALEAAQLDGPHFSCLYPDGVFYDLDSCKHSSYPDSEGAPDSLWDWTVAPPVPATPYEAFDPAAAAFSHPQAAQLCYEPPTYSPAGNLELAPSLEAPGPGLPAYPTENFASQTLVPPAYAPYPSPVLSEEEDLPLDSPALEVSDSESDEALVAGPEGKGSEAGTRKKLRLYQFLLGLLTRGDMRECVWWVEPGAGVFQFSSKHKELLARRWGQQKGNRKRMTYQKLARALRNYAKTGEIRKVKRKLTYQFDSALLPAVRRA
# Chain of ELF1 (P32519 whole entry): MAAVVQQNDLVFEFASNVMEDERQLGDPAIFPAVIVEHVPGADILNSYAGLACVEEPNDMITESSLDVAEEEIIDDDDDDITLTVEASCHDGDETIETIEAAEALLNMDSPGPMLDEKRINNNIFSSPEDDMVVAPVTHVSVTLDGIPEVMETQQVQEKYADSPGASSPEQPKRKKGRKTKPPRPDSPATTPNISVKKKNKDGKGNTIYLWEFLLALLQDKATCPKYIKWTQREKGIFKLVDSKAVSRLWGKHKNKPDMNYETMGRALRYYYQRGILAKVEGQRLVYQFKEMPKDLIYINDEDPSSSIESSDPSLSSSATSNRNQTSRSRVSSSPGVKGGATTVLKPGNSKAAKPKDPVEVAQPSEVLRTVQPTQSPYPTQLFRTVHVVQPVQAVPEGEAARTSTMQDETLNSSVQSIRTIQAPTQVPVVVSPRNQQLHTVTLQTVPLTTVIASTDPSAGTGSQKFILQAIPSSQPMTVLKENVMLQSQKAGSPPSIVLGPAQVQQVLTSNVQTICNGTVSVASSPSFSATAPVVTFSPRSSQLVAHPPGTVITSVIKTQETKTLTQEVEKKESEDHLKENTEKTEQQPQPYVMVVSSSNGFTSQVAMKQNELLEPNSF
Sequence,binding signal (FLI1),binding signal (ELK1),binding signal (GABPA),binding signal (ERG),binding signal (ELF1),binding signal (EHF),binding signal (SPI1),binding signal (SPIB),binding signal (ELK3)
TGGACT,"1.19 fold enrichment (6-mer frequency, TF over GST control)","1.27 fold enrichment (6-mer frequency, TF over GST control)","1.25 fold enrichment (6-mer frequency, TF over GST control)","1.18 fold enrichment (6-mer frequency, TF over GST control)","1.26 fold enrichment (6-mer frequency, TF over GST control)","1.3 fold enrichment (6-mer frequency, TF over GST control)","1.18 fold enrichment (6-mer frequency, TF over GST control)","1.41 fold enrichment (6-mer frequency, TF over GST control)","1.2 fold enrichment (6-mer frequency, TF over GST control)"
TTGTCT,"1.29 fold enrichment (6-mer frequency, TF over GST control)","1.23 fold enrichment (6-mer frequency, TF over GST control)","1.33 fold enrichment (6-mer frequency, TF over GST control)","1.15 fold enrichment (6-mer frequency, TF over GST control)","1.27 fold enrichment (6-mer frequency, TF over GST control)","1.18 fold enrichment (6-mer frequency, TF over GST control)","1.19 fold enrichment (6-mer frequency, TF over GST control)","1.15 fold enrichment (6-mer frequency, TF over GST control)","1.31 fold enrichment (6-mer frequency, TF over GST control)"
AAGCCT,"1.21 fold enrichment (6-mer frequency, TF over GST control)","1.22 fold enrichment (6-mer frequency, TF over GST control)","1.24 fold enrichment (6-mer frequency, TF over GST control)","1.21 fold enrichment (6-mer frequency, TF over GST control)","1.25 fold enrichment (6-mer frequency, TF over GST control)","1.16 fold enrichment (6-mer frequency, TF over GST control)","1.14 fold enrichment (6-mer frequency, TF over GST control)","1.22 fold enrichment (6-mer frequency, TF over GST control)","1.25 fold enrichment (6-mer frequency, TF over GST control)"
TTACCT,"1.12 fold enrichment (6-mer frequency, TF over GST control)","1.19 fold enrichment (6-mer frequency, TF over GST control)","1.32 fold enrichment (6-mer frequency, TF over GST control)","1.17 fold enrichment (6-mer frequency, TF over GST control)","1.19 fold enrichment (6-mer frequency, TF over GST control)","1.31 fold enrichment (6-mer frequency, TF over GST control)","1.19 fold enrichment (6-mer frequency, TF over GST control)","1.4 fold enrichment (6-mer frequency, TF over GST control)","1.22 fold enrichment (6-mer frequency, TF over GST control)"
ACTGCT,"1.44 fold enrichment (6-mer frequency, TF over GST control)","1.45 fold enrichment (6-mer frequency, TF over GST control)","1.29 fold enrichment (6-mer frequency, TF over GST control)","1.29 fold enrichment (6-mer frequency, TF over GST control)","1.35 fold enrichment (6-mer frequency, TF over GST control)","1.41 fold enrichment (6-mer frequency, TF over GST control)","1.46 fold enrichment (6-mer frequency, TF over GST control)","1.36 fold enrichment (6-mer frequency, TF over GST control)","1.26 fold enrichment (6-mer frequency, TF over GST control)"
TGCTCC,"1.53 fold enrichment (6-mer frequency, TF over GST control)","1.41 fold enrichment (6-mer frequency, TF over GST control)","1.45 fold enrichment (6-mer frequency, TF over GST control)","1.37 fold enrichment (6-mer frequency, TF over GST control)","1.31 fold enrichment (6-mer frequency, TF over GST control)","1.46 fold enrichment (6-mer frequency, TF over GST control)","1.38 fold enrichment (6-mer frequency, TF over GST control)","1.41 fold enrichment (6-mer frequency, TF over GST control)","1.38 fold enrichment (6-mer frequency, TF over GST control)"
ATAACC,"1.21 fold enrichment (6-mer frequency, TF over GST control)","1.27 fold enrichment (6-mer frequency, TF over GST control)","1.22 fold enrichment (6-mer frequency, TF over GST control)","1.13 fold enrichment (6-mer frequency, TF over GST control)","1.23 fold enrichment (6-mer frequency, TF over GST control)","1.15 fold enrichment (6-mer frequency, TF over GST control)","1.06 fold enrichment (6-mer frequency, TF over GST control)","1.25 fold enrichment (6-mer frequency, TF over GST control)","1.37 fold enrichment (6-mer frequency, TF over GST control)"
